Results: the supplement of paper PMC8728848
The entries come from a sample that favours the strongest signals as a whole.

What was measured:
Experiment in all cases: glycan array binding signal (z-score within array); higher = stronger binding
Conditions in all cases: glycan notation: IUPAC condensed, linker removed
[1] = target: GlcNAc(b1-3)Gal(b1-4)GlcNAc(b1-3)Gal(b1-4)GlcNAc(b1-3)Gal(b1-4)GlcNAc(b1-2)Man(a1-3)[GlcNAc(b1-3)Gal(b1-4)GlcNAc(b1-3)Gal(b1-4)GlcNAc(b1-3)Gal(b1-4)GlcNAc(b1-2)Man(a1-6)]Man(b1-4)GlcNAc(b1-4)[Fuc(a1-6)]GlcNAc
Outline: (§1)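 The binding signal is a Z-score computed within each array and averaged over linkers. Arrays of the same protein sequence at different concentrations or buffers were also averaged together. Data originate from 3228 arrays in the Consortium for Functional Glycomics database, kept only where the protein sequence was available.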

[2] = target: GlcNAc(b1-3)Gal(b1-4)GlcNAc(b1-3)Gal(b1-4)GlcNAc(b1-3)Gal(b1-4)GlcNAc(b1-3)Gal(b1-4)GlcNAc(b1-2)Man(a1-3)[GlcNAc(b1-3)Gal(b1-4)GlcNAc(b1-3)Gal(b1-4)GlcNAc(b1-3)Gal(b1-4)GlcNAc(b1-3)Gal(b1-4)GlcNAc(b1-2)Man(a1-6)]Man(b1-4)GlcNAc(b1-4)GlcNAc
Outline: as §1

[3] = target: GlcNAc(b1-3)Gal(b1-4)GlcNAc(b1-3)Gal(b1-4)GlcNAc(b1-3)GalNAc
Outline: as §1

[4] = target: Man(a1-2)Man(a1-2)Man(a1-6)[Man(a1-3)]Man
Outline: as §1

Man(a1-2)Man(a1-3)Man = target: Man(a1-2)Man(a1-3)Man
Outline: as §1

[5] = target: Man(a1-2)Man(a1-3)[Man(a1-2)Man(a1-6)]Man
Outline: as §1

[6] = target: Man(a1-2)Man(a1-3)[Man(a1-2)Man(a1-6)]Man(a1-6)[Man(a1-2)Man(a1-2)Man(a1-3)]Man
Outline: as §1

[7] = target: Man(a1-2)Man(a1-3)[Man(a1-2)Man(a1-6)]Man(a1-6)[Man(a1-2)Man(a1-2)Man(a1-3)]Man(b1-4)GlcNAc(b1-4)GlcNAc
Outline: as §1

[8] = target: Man(a1-2)Man(a1-3)[Man(a1-6)]Man(a1-6)[Man(a1-2)Man(a1-3)]Man(b1-4)GlcNAc(b1-4)GlcNAc
Outline: as §1

[9] = target: Man(a1-2)Man(a1-6)[Man(a1-3)]Man(a1-6)[Man(a1-2)Man(a1-2)Man(a1-3)]Man
Outline: as §1

[10] = target: Man(a1-2)Man(a1-6)[Man(a1-3)]Man(a1-6)[Man(a1-2)Man(a1-2)Man(a1-3)]Man(b1-4)GlcNAc(b1-4)GlcNAc
Outline: as §1

[11] = target: Man(a1-3)[Man(a1-6)]Man(a1-6)[Man(a1-2)Man(a1-3)]Man(b1-4)GlcNAc(b1-4)GlcNAc
Outline: as §1

[12] = target: Man(a1-3)[Man(a1-6)]Man(b1-4)GlcNAc(b1-4)GlcNAc
Outline: as §1

[13] = target: Man(a1-3)[Man(a1-6)]Man(b1-4)GlcNAc(b1-4)[Fuc(a1-6)]GlcNAc
Outline: as §1

[14] = target: Neu5Ac(a2-3)Gal(b1-3)GalNAc6S
Outline: as §1

[15] = target: Neu5Ac(a2-3)Gal(b1-3)GlcNAc(b1-6)GalNAc
Outline: as §1

[16] = target: Neu5Ac(a2-3)Gal(b1-3)[GlcNAc(b1-6)]GalNAc
Outline: as §1

[17] = target: Neu5Ac(a2-3)Gal(b1-3)]Neu5Ac(a2-3)Gal(b1-4)]GlcNAc
Outline: as §1

[18] = target: Neu5Ac(a2-3)Gal(b1-4)GlcNAc(b1-2)[Neu5Ac(a2-3)Gal(b1-4)GlcNAc(b1-4)]Man(a1-3)[GlcNAc(b1-4)][Neu5Ac(a2-3)Gal(b1-4)GlcNAc(b1-4)Man(a1-6)]Man(b1-4)GlcNAc(b1-4)GlcNAc
Outline: as §1

[19] = target: Neu5Ac(a2-3)Gal(b1-4)GlcNAc(b1-3)Gal(b1-4)GlcNAc(b1-2)Man(a1-3)[Neu5Ac(a2-3)Gal(b1-4)GlcNAc(b1-3)Gal(b1-4)GlcNAc(b1-2)Man(a1-6)]Man(b1-4)GlcNAc(b1-4)GlcNAc
Outline: as §1

[20] = target: Neu5Ac(a2-3)[GalNAc(b1-4)]Gal(b1-4)Glc
Outline: as §1

[21] = target: Neu5Ac(a2-3)[GalNAc(b1-4)]Gal(b1-4)GlcNAc
Outline: as §1

[22] = target: Neu5Ac(a2-6)Gal(b1-4)GlcNAc(b1-2)Man(a1-6)[Man(a1-3)]Man(b1-4)GlcNAc(b1-4)GlcNAc
Outline: as §1

[23] = target: Neu5Ac(a2-6)Gal(b1-4)GlcNAc(b1-3)Gal(b1-4)GlcNAc
Outline: as §1

[24] = target: Neu5Ac(a2-6)Gal(b1-4)GlcNAc(b1-3)Gal(b1-4)GlcNAc(b1-3)GalNAc
Outline: as §1

[25] = target: Neu5Ac(a2-6)Gal(b1-4)GlcNAc(b1-3)Gal(b1-4)GlcNAc(b1-3)[Neu5Ac(a2-6)Gal(b1-4)GlcNAc(b1-3)Gal(b1-4)GlcNAc(b1-6)]GalNAc
Outline: as §1

Neu5Ac(a2-6)GalNAc = target: Neu5Ac(a2-6)GalNAc
Outline: as §1

[26] = target: Neu5Ac(a2-6)GalNAc(b1-4)GlcNAc
Outline: as §1

[27] = target: Neu5Ac(a2-8)Neu5Ac(a2-3)Gal(b1-3)GalNAc(b1-4)[Neu5Ac(a2-3)]Gal(b1-4)Glc
Outline: as §1

[28] = target: Neu5Ac(a2-8)Neu5Ac(a2-8)Neu5Ac(a2-3)Gal(b1-4)Glc
Outline: as §1

Neu5Gc(a2-3)Gal(b1-4)Glc = target: Neu5Gc(a2-3)Gal(b1-4)Glc
Outline: as §1

B1: Banana lectin (Musa acuminata) (protein)
chain: MNGAIKVGAWGGNGGSAFDMGPAYRIISVKIFSGDVVDGVDVTFTYYGKTETRHYGGSGGTPHEIVLQEGEYLVGMAGEVANYHGAVVLGKLGFSTNKKAYGPFGNTGGTPFSLPIAAGKISGFFGRGGKFLDAIGVYLEPLEHHHHHH
glycan array binding signal (z-score) [1]: -0.122 | glycan array binding signal (z-score) [2]: -0.165 | glycan array binding signal (z-score) [3]: -0.184 | glycan array binding signal (z-score) [4]: 6.19 | glycan array binding signal (z-score) (Man(a1-2)Man(a1-3)Man): 2.25 | glycan array binding signal (z-score) [5]: 4.51 | glycan array binding signal (z-score) [6]: 5.96 | glycan array binding signal (z-score) [7]: 2.62 | glycan array binding signal (z-score) [8]: 8.11 | glycan array binding signal (z-score) [9]: 3.34 | glycan array binding signal (z-score) [10]: 6.29 | glycan array binding signal (z-score) [11]: 13.1 | glycan array binding signal (z-score) [12]: 4.01 | glycan array binding signal (z-score) [13]: 2.88 | glycan array binding signal (z-score) [14]: -0.237 | glycan array binding signal (z-score) [15]: -0.288 | glycan array binding signal (z-score) [16]: -0.214 | glycan array binding signal (z-score) [17]: -0.223 | glycan array binding signal (z-score) [18]: -0.225 | glycan array binding signal (z-score) [19]: -0.167 | glycan array binding signal (z-score) [20]: -0.132 | glycan array binding signal (z-score) [21]: -0.169 | glycan array binding signal (z-score) [22]: 3.56 | glycan array binding signal (z-score) [23]: -0.226 | glycan array binding signal (z-score) [24]: -0.223 | glycan array binding signal (z-score) [25]: -0.161 | glycan array binding signal (z-score) (Neu5Ac(a2-6)GalNAc): -0.204 | glycan array binding signal (z-score) [26]: -0.221 | glycan array binding signal (z-score) [27]: -0.192 | glycan array binding signal (z-score) [28]: -0.139 | glycan array binding signal (z-score) (Neu5Gc(a2-3)Gal(b1-4)Glc): -0.209
